# According to the supplement of paper PMC7380943:
# Columns and labels:
# [1] = system: CLZ3 (HCA2 human fibroblast dual HR-NHEJ reporter); assay: NHEJ repair efficiency (GFP+ cells) relative to control (log10 fold); higher = more non-homologous end joining; details: 5 µM; doxycycline 0.5 ug/mL
# [2] = system: CLZ3 (HCA2 human fibroblast dual HR-NHEJ reporter); assay: HR repair efficiency (tdTomato+ cells) relative to control (log10 fold); higher = more homologous recombination; details: 5 µM; doxycycline 0.5 ug/mL
# 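For HR repair efficiency (tdTomato+ cells) relative to control in this document: compound given one day before doxycycline, which switches on I-SceI endonuclease expression to create double-strand breaks within the integrated reporter.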
# 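For NHEJ repair efficiency (GFP+ cells) relative to control in this document: compound given one day ahead of doxycycline, which switches on I-SceI endonuclease to cut the chromosomally integrated reporter and create DSBs.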
Compound,NHEJ repair efficiency (log10) [1],HR repair efficiency (log10) [2]
O=c1c(-c2ccc(O)c(O)c2)coc2c([C@@H]3O[C@H](CO)[C@@H](O)[C@H](O)[C@H]3O)c(O)ccc12 [3-Hydroxy Puerarin],-0.187,-0.112
OCc1ccc(O[C@@H]2O[C@H](CO)[C@@H](O)[C@H](O)[C@H]2O)cc1 [Gastrodin],0.113,0.307
CO[C@]1(CC[C@H](C)CO[C@@H]2O[C@H](CO)[C@@H](O)[C@H](O)[C@H]2O)O[C@H]2C[C@H]3[C@@H]4CC[C@@H]5C[C@@H](O[C@@H]6O[C@H](CO)[C@H](O)[C@H](O)[C@H]6O[C@@H]6O[C@H](CO)[C@@H](O)[C@H](O)[C@H]6O)CC[C@]5(C)[C@H]4CC[C@]3(C)[C@H]2[C@@H]1C [Anemarsaponin E],0.0103,-0.0664
COc1ccc(C=O)c(O)c1 [4-Methoxysalicylaldehyde],0.00827,-0.0885
CC[C@@H]1[C@H]2CCCCN3[C@H]2[C@H](C[C@H]3[C@@H]2C[C@H](C)C(=O)O2)[C@@H]2[C@H]1OC(=O)[C@H]2C [Tuberostemonine],0.233,-0.0247
C[C@@H]1O[C@@H](Oc2c(-c3cc(O)c(O)c(O)c3)oc3cc(O)cc(O)c3c2=O)[C@H](O)[C@H](O)[C@H]1O [Myricetrin],0.0716,-0.0586
C[N+](C)(C)[C@H](Cc1c[nH]c2ccccc12)C(=O)[O-] [Hypaphorine],0.0288,-0.124
CC(=O)S[C@@H]1CC2=CC(=O)CC[C@]2(C)[C@H]2CC[C@@]3(C)[C@@H](CC[C@@]34CCC(=O)O4)[C@H]12 [Spironolactone],0.15,-0.0059
